# Measured values published in PubChem BioAssay.
# “And” between values parts separate entries of the source, which are not always exact repeats. Identical values can stand only once. The source made the active and inactive calls.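 The calls were made as follows, unless noted: active = thallium flux through the channel raised or lowered by more than 3 SD from vehicle-only wells, actives on both sides; inactive = the rest.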
# Key:
# [1] = Cy5 fluorescence interference with SSB-bound oligo, artefact control for HCV NS3 helicase inhibitor project, biochemical, NIH Clinical Collection, E. coli SSB (AID 743268; call rule not given here)
# [2] = system: Hepatitis C virus NS3 helicase; experiment: HCV NS3 helicase inhibitors, primary screen, biochemical, fluorescence polarization, NIH Clinical Collection (AID 743270; call rule not given here); conditions: NS3 helicase binding to Cy5-dT15 DNA, stronger effect = higher value, concentration not given here
# [3] = molecular target: Single-stranded DNA-binding protein (Escherichia coli (strain K12)) (UniProt P0AGE0); experiment: E. coli SSB displacement from DNA, counter-screen for HCV NS3 helicase inhibitor project, biochemical, fluorescence polarization, NIH Clinical Collection (AID 743271; in the data active = inhibition above about 28%); conditions: stronger effect = higher value, concentration not given here
# [4] = fluorescence interference in NS3h assay format, artefact control for HCV NS3 helicase inhibitor project, biochemical, NIH Clinical Collection (AID 743272; call rule not given here;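 also: HCV NS3 helicase with a Cy5 labelled single stranded DNA probe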); conditions: fluorescence interference counterscreen, stronger effect = lower value
# [5] = molecular target: 6-phosphogluconate dehydrogenase, decarboxylating (Homo sapiens) (UniProt P52209); experiment: 6PGD enzyme inhibitors, primary screen, biochemical, human, recombinant enzyme, NADPH absorbance (AID 1159550;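 active = at least 20% inhibition of 6-phosphogluconate dehydrogenase activity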); conditions: recombinant 6PGD, NADPH absorbance 341 nm; at 10 µM; stronger effect = higher value
# Chain of 6-phosphogluconate dehydrogenase, decarboxylating (Homo sapiens) (P52209 whole entry, looked up): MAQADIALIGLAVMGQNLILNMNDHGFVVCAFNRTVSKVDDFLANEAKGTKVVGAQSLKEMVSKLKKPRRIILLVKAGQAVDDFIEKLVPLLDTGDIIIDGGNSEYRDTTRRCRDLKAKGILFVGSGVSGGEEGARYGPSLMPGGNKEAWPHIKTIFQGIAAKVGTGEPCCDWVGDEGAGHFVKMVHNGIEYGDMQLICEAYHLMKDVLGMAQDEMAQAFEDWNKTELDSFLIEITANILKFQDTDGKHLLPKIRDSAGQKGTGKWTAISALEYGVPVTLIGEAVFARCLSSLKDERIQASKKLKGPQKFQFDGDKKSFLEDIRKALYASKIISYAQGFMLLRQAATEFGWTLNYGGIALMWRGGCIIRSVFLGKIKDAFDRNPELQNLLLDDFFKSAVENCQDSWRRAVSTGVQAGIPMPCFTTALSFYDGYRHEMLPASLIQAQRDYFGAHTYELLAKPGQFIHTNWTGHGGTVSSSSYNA
# [6] = modulation of C. elegans fzo-1 (AID 1259413; call rule not given here;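 also: fzo-1 mutant C. elegans worms in liquid wells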); conditions: C. elegans fzo-1 modulator screen, mean read-out; stronger effect = higher value
# [7] = differential killing of epithelial or mesenchymal cells, primary screen, imaging, PC-3E GFP, TEM4-18 mCherry, co-culture (AID 1345086;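 active = compounds killing one labelled cell type while sparing the other, by normalised counts and ratio limits, not self-fluorescent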;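 as to all read-outs here: cells exposed to compound for 72 h before imaging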;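 as to red/green cell ratio (normalised): normalised mesenchymal count divided by normalised epithelial count so high means epithelial killing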); conditions: imaging cell counts, at 1 µM; for red/green cell ratio (normalised): actives lie on both sides, counts scaled to control wells, 1 = unselective
# [8] = sensitizers of A549 cells to miR-34 induction, primary screen, imaging, A549 dox-inducible miR-34, nuclei and caspase counts (AID 1347080;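 active = compounds whose cell count with miR-34 switched on is under 0.7 times the count with it off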); conditions: A549 miR-34 inducible, Hoechst nuclei count, 48 h
# [9] = survival rescue of mitochondrial mutant cells in low glucose, primary screen, MELAS cybrids, Rieske KO mouse fibroblasts, CellTiter-Glo (AID 1508586;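 active = mean z-score across replicates of 1.96 or higher in either the MELAS or the Rieske mutant cell line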;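 also: z relative to plate mean and SD of compound and empty wells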)
# [10] = molecular target: NAD(+) hydrolase SARM1 (Homo sapiens) (UniProt Q6SZW1); experiment: SARM1 TIR NADase inhibitors, cell lysate, NAD-Glo luminescence (AID 1508614;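 active = compound whose remaining NAD level is above about 45 nM, limit read from the data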;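 also: higher remaining NAD means stronger inhibition of SARM1 NADase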); conditions: SAM-TIR HEK293T lysate NADase, at 1 µM, stronger effect = higher value
# Chain of NAD(+) hydrolase SARM1 (Homo sapiens) (Q6SZW1 whole entry, looked up, the tested form may be a part): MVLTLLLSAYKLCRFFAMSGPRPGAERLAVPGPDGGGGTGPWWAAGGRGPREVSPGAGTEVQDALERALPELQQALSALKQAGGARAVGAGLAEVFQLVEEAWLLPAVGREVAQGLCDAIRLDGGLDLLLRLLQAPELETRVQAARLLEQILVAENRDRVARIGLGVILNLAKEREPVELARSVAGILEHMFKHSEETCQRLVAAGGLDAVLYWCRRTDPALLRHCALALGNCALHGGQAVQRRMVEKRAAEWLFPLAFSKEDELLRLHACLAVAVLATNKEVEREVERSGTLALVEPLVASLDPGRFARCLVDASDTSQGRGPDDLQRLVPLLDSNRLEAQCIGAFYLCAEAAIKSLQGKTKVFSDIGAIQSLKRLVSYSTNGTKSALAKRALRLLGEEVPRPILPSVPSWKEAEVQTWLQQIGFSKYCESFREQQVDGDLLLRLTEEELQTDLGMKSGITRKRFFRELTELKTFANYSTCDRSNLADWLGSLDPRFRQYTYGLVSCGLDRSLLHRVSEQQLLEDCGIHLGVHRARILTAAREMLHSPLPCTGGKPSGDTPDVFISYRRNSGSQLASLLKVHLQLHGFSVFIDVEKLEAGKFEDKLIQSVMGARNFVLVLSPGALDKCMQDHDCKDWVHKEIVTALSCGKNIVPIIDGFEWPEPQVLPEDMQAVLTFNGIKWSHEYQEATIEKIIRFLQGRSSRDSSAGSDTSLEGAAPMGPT
# [11] = molecular target: Mitogen-activated protein kinase 7 (Homo sapiens) (UniProt Q13164); experiment: ERK5 transactivation activators in reporter cells, primary screen, cell-based, HTS (AID 1508626;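 active = luciferase signal above three times the same-plate solvent-only control wells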;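 also: luciferase driven by Gal4-ERK5 fusion binding five Gal4 sites before minimal TATA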); conditions: HeLa Gal4-ERK5 transactivation, 18 h, at 5 µM, stronger effect = higher value
# Chain of Mitogen-activated protein kinase 7 (Homo sapiens) (Q13164 whole entry, looked up, the tested form may be a part): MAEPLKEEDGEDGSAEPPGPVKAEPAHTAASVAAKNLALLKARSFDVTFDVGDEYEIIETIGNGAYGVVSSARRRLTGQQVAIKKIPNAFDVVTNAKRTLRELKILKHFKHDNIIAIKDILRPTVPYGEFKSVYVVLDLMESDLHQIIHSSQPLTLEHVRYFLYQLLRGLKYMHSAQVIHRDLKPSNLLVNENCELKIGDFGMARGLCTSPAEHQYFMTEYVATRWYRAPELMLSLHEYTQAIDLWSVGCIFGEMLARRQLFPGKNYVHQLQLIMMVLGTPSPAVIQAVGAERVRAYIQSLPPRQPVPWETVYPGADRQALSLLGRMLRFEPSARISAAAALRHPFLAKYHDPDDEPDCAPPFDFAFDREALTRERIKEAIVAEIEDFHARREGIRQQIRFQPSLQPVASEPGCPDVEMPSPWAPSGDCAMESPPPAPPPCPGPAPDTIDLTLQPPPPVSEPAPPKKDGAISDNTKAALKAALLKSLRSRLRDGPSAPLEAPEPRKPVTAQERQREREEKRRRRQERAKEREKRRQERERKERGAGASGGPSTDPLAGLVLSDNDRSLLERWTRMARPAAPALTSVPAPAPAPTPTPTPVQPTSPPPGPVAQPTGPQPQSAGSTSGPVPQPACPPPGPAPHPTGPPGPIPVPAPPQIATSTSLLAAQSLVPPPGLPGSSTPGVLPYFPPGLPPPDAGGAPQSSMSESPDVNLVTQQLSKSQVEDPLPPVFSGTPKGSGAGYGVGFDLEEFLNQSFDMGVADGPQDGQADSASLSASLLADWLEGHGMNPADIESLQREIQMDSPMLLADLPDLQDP
# [12] = viability rescue of complex I mutant cybrids, primary screen, cell-based, galactose medium, ATP luminescence (AID 1645843;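 active = z-score of at least 1.8 in each of two replicates, scored against plate mean and spread of sample wells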;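 also: positive z means more ATP and so rescue of galactose-driven cybrid death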); conditions: complex I mutant cybrid cells, 72 h, stronger effect = higher value
# F380Y = experiment: modulators of BK channel variants, profiling panel, selectivity assay, cell-based, U2OS BacMam, thallium flux, beta subunits (AID 1259406); conditions: at 30 µM;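 also: initial slope of Thallos dye fluorescence rise after thallium is added; log ratio against the mean of 0.3% DMSO vehicle wells on the same plate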
# F380Y/beta2Delta = experiment: as above; conditions: at 30 µM
# [13] = molecular target: Calcium-activated potassium channel subunit alpha-1 (Homo sapiens) + Leucine-rich repeat-containing protein 26 (Homo sapiens) (UniProt Q12791+Q2I0M4); experiment: as above; conditions: F380Y/Slo1WT/gamma1, at 30 µM
# Chain of Calcium-activated potassium channel subunit alpha-1 (Homo sapiens) + Leucine-rich repeat-containing protein 26 (Homo sapiens) (Q2I0M4 whole entry, looked up, one chain of several): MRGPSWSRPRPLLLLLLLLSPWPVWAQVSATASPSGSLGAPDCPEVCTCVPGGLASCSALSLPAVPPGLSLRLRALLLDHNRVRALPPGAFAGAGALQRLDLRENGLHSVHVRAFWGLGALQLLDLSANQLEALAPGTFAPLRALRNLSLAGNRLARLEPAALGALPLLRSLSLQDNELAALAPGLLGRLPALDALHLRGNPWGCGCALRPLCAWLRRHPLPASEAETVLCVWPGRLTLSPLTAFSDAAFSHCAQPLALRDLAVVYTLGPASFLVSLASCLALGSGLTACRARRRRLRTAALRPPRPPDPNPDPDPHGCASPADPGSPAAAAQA
# R275C = experiment: as above; conditions: at 30 µM
# R275C/beta1 = experiment: as above; conditions: at 30 µM
# R275C/beta2Delta = experiment: as above; conditions: at 30 µM
# [14] = liver-stage malaria parasite growth inhibition, primary screen, cell-based, HepG2, luciferase luminescence, HepG2 viability (AID 624349; in the data active = parasite load remaining mostly below about 12%, no sharp cut-off; inactive = mostly above about 10%;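 also: 100% = mean of DMSO negative control wells on the same plate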); conditions: P. berghei liver stage in HepG2, luciferase luminescence, concentration not given here; parasite load remaining: stronger effect = lower value; viability: measured here: HepG2 viability without parasites
# [15] = measured here: epithelial PC-3E GFP cell survival
# [16] = measured here: mesenchymal TEM4-18 mCherry cell survival
# [17] = MELAS cybrid survival, CellTiter-Glo 48 h, stronger effect = higher value
# [18] = Rieske KO mouse fibroblast survival, CellTiter-Glo 72 h
compound,measurement,setting,value
CC[C@H]1OC(=O)[C@H](C)[C@@H](O[C@H]2C[C@@](C)(OC)[C@@H](O)[C@H](C)O2)[C@H](C)[C@@H](O[C@@H]2O[C@H](C)C[C@H](N(C)C)[C@H]2O)[C@](C)(OC)C[C@@H](C)C(=O)[C@H](C)[C@@H](O)[C@]1(C)O,fluorescence ratio,[1],1.06 (inactive)
same,inhibition,[2],-0.4% (inactive)
same,inhibition,[3],-3.18% (inactive)
same,fluorescence ratio,[4],0.99 (inactive)
same,inhibition,[5],2.59% (inactive)
same,mean signal,[6],229 (inactive)
same,red/green cell ratio (normalised),[7],0.75 (inactive)
same,normalised cell number,[7]; [15],1.39
same,normalised cell number,[7]; [16],1.04
same,fold change,"[8]; stronger effect = lower value, cell number ratio, induced over uninduced",0.89 (inactive) and 0.856 (inactive)
same,fold change,[8]; measured here: relative caspase fold change +Dox/-Dox,4.5 and 0.962
same,cell count,"[8]; measured here: total cells with miR-34 induction, stronger effect = lower value",11300 and 8870
same,cell count,[8]; measured here: total cells without miR-34 induction,12700 and 10400
same,z-score,[9]; [17],-0.605 (inactive) and -0.357 (inactive)
same,z-score,[9]; [18],-0.647 and -0.657
same,remaining NAD,[10],10 nM (inactive)
same,luciferase signal,[11],44 AU (inactive)
same,z-score,[12],-0.33 (inactive)
same,log fold change Tl+ flux,F380Y,0.0307 (inactive)
same,log fold change Tl+ flux,F380Y/beta2Delta,-0.0353 (inactive)
same,log fold change Tl+ flux,[13],-0.0843 (inactive)
same,log fold change Tl+ flux,R275C,-0.104 (inactive)
same,log fold change Tl+ flux,R275C/beta1,-0.0277 (inactive)
same,log fold change Tl+ flux,R275C/beta2Delta,0.033 (inactive)
COc1ccc(/C=C/C(=O)Nc2ccccc2C(=O)O)cc1OC,parasite load remaining,[14],13.7% (inactive) and 10.8% (inactive) and 12.8% (inactive)
same,viability,[14],99.2% and 76.6% and 140%
same,fluorescence ratio,[1],1.05 (inactive)
same,inhibition,[2],0.4% (inactive)
same,inhibition,[3],-1.64% (inactive)
same,fluorescence ratio,[4],0.99 (inactive)
same,inhibition,[5],5.84% (inactive)
same,mean signal,[6],225 (inactive)
same,red/green cell ratio (normalised),[7],0.8 (inactive)
same,normalised cell number,[7]; [15],1.21
same,normalised cell number,[7]; [16],0.98
same,z-score,[9]; [17],0.761 (inactive) and 0.318 (inactive)
same,z-score,[9]; [18],-0.0722 and 0.758
same,remaining NAD,[10],10 nM (inactive)
same,z-score,[12],1.34 (inactive) and 0.925 (inactive) and 0.79 (inactive)
same,log fold change Tl+ flux,F380Y,-0.0454 (inactive)
same,log fold change Tl+ flux,F380Y/beta2Delta,-0.0218 (inactive)
same,log fold change Tl+ flux,[13],-0.0322 (inactive)
same,log fold change Tl+ flux,R275C,-0.0585 (inactive)
same,log fold change Tl+ flux,R275C/beta1,-0.0786 (inactive)
same,log fold change Tl+ flux,R275C/beta2Delta,0.0483 (inactive)
